Source: PubChem BioAssay (NCATS)
Results filed as inconclusive are left out. Where a call stands in place of a potency, no number is given. Active and inactive are the calls of the source. Calls follow the shape of the dose curve; as a rule, active = well fitted curve in the direction sought with a large enough effect; inconclusive = small, poorly fitted or top-dose-only effect, or another doubt; inactive = no such curve, though single readings can be large; an effect the other way counts as inactive or inconclusive.

Legend:
[1] = biological target: Aldehyde dehydrogenase, mitochondrial (Homo sapiens) (UniProt P05091); assay: qHTS for Inhibitors of the Aldehyde Dehydrogenase Family (ALDH2) Primary screen (AID 2061308); also: nearly all actives have a fitted effect of over 55% in size
[2] = biological target: Retinaldehyde dehydrogenase 3 (Homo sapiens) (UniProt P47895); assay: qHTS for Inhibitors of the Aldehyde Dehydrogenase Family (ALDH1A3) Primary screen (AID 2061315)

Compound | Potency [1] | Potency [2]
Cc1cc(NS(=O)(=O)c2ccc(NC(=O)c3ccc(Cl)c(Cl)c3)cc2)no1 | inactive | inactive
CCN(Cc1sccc1C)c1ncnc2ccc(-c3ccc4c(c3)OCO4)cc12 | inactive | inactive
Cc1cc(C)nc(Nc2nnc(N3CCN(c4cccc(C(F)(F)F)c4)CC3)s2)c1 | inactive | inactive
C=C(C)C(=O)OC1CC2(C)OC(=CC2=O)C(=C)CC2OC(=O)C(COC)C12 (stereo not given) | inactive | inactive
O=C1CCc2cc([S+](=O)([O-])NC3CCOCC3)ccc2N1 | inactive | inactive
O=c1c2ccccc2nc2sc(Nc3cccc4ccccc34)nn12 | inactive | inactive
Cc1cnc(-c2ccccc2C(C)C)nc1NCc1ccc(-c2ccnc(C(F)(F)F)c2)cc1 | inactive | inactive
Cc1cc(C)n2ncc(C(=O)Nc3ccc(S(C)(=O)=O)cc3)c2n1 | inactive | inactive
Cc1nnc(-c2cnn(C)c2N)n1CCCc1ccccn1 | inactive | inactive
CC(C)(C)OC(=O)N1CCC(C(=O)Nc2ccc([S+](=O)([O-])Nc3nccs3)cc2)CC1 | inactive | inactive
COc1ccc(-c2nnc3n2N=C(c2ccc(OC)c(OC)c2)CS3)cc1 | inactive | inactive
COc1cc(NC(=O)C(OC(=O)CNC(=O)c2ccccc2)c2ccccc2)c(OC)cc1Cl (stereo not given) | inactive | inactive
O=C(Cc1nnc(CNC(=O)c2ccccc2)o1)Nc1cc(C(F)(F)F)ccc1Cl | inactive | inactive
Cc1cnc(-c2ccccc2C(C)C)nc1NCc1ccc(C(N)=O)cc1 | inactive | inactive
COc1ccc(C2=Nn3c(nnc3-c3ccccc3F)SC2)cc1OC1CCOC1 (stereo not given) | inactive | inactive
